Measurements as given in the supplement of paper PMC9925115.
Several values for one entry are separate records, joined by “and”; a condition that tells them apart may be missing. Identical values can stand only once. Counter-ions that a name gives are not always drawn.

These compounds were tested on FLX1 + dox-induced PRKAR1A G325D (assay: difference in log2 fold change of viability vs plate median (dox-induced PRKAR1A G325D minus uninduced); higher = compound less effective when PKA is inhibited). Conditions: concentration: not stated (2 or 5 uM); 5 days.
Protocol: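 For each plate a log2 fold change vs the plate median was derived, and the values without dox were subtracted from those with dox, averaged over three biological replicates.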

`O=C(O)c1ccc(-c2c[nH]c3ncc(-c4ccccc4)cc23)cc1C1CCCC1` and `COc1cc(N2CCC(N)CC2)ccc1Nc1ncc(Cl)c(-c2c[nH]c3ccccc23)n1` are within 0.2 log units of each other in “difference in log2 fold change of viability” value (“difference in log2 fold change” for short): 0.0725 for the first, 0.0117 for the second.

`Cc1c(F)cc(C(=O)NC2CC2)cc1-c1ccc(C(=O)NCC(C)(C)C)cn1` and `C[C@@H](NC(=O)c1ncnc(N)c1Cl)c1ncc(C(=O)Nc2cc(C(F)(F)F)c(Cl)cn2)s1` are within 0.2 log units of each other in “difference in log2 fold change” value: -0.0149 for the first, -0.193 for the second.

Compared with `C=CCc1ccc(O)c(-c2ccc(O)c(CC=C)c2)c1` [Honokiol], `N#C/C(=C\c1ccc(O)c(O)c1)C(=O)NCc1ccccc1` [AG-490 (Tyrphostin B42)] is higher in “difference in log2 fold change” value: -1.37 for the first, -0.0065 for the second.

First: S=C(NCc1ccc2c(c1)OCO2)N1CCN(c2ncnc3c2oc2ccccc23)CC1 [Amuvatinib (MP-470)]
Second: CC(C)NC[C@@H](C(=O)N1CCN(c2ncnc3c2[C@H](C)C[C@H]3O)CC1)c1ccc(Cl)cc1 [Ipatasertib (GDC-0068)]
The “difference in log2 fold change” value of the first is lower: 0.22 for the first, 0.54 for the second.

First: COc1ccc(-c2ccc3ncc4c(c3c2)n(-c2ccc(N3CCNCC3)c(C(F)(F)F)c2)c(=O)n4C)cn1
Second: COCCOc1ccc2c(c1)ncn2-c1ccc2cccc(N3CCC(N)CC3)c2n1
The “difference in log2 fold change” value of the first is higher: 0.174 for the first, -0.262 for the second.

`Cn1cc(-c2ccc3ncc(Cc4ccc5ncccc5c4)n3n2)cn1` and `OCCn1cc(-c2cnc3nnn(Cc4ccc5ncccc5c4)c3n2)cn1` are within 0.2 log units of each other in “difference in log2 fold change” value: -0.0241 for the first, -0.172 for the second.

`Cc1nc(N)sc1-c1ccnc(Nc2ccc(N3CCOCC3)cc2)n1` and `Cc1ncc(-c2ccnc(Nc3ccc(S(C)(=O)=O)cc3)n2)n1C(C)C` are within 0.2 log units of each other in “difference in log2 fold change” value: 0.455 for the first, 0.632 for the second.

`Cc1ccc(S(=O)(=O)/C=C/C#N)cc1` and `CNCc1ccc(-c2cc(-c3nc(-c4ccc(S(=O)(=O)C(C)C)cc4)cnc3N)on2)cc1` are within 0.2 log units of each other in “difference in log2 fold change” value: -0.118 for the first, -0.00074 for the second.

Compared with `Cc1cc(C)c(/C=C2\C(=O)Nc3ccccc32)[nH]1` [Semaxanib (SU5416)], `Cn1cc(/C=C2\C(=O)Nc3cccnc32)c2ccccc21` is lower in “difference in log2 fold change” value: 0.256 for the first, 0.00477 for the second.

Going from `CNC(=O)c1nn(C)c2c1C(C)(C)Cc1cnc(Nc3ccc(N4CCN(C)CC4)cc3)nc1-2` to `CN1CCN(S(=O)(=O)c2ccc(-c3cnc(N)c(C(=O)Nc4cccnc4)n3)cc2)CC1`, the “difference in log2 fold change” value falls from 0.64 to -0.529.

Compared with `CC(C)(C)c1cc(/C=C(\C#N)C(N)=S)cc(C(C)(C)C)c1O` [Tyrphostin AG 879], `NC(=O)Nc1sc(-c2ccc(F)cc2)cc1C(N)=O` is lower in “difference in log2 fold change” value: 0.264 for the first, -0.89 for the second.

Going from `O=C(Nc1cccc(Cl)c1)Nc1ncc(CCNc2ncnc3ccsc23)s1` [SNS-314 Mesylate] to `Cc1ccc(F)c(NC(=O)Nc2ccc(-c3cccc4[nH]nc(N)c34)cc2)c1` [Linifanib (ABT-869)], the “difference in log2 fold change” value rises from -0.153 to 0.386.

`CN1CCN(c2ccc3nc(-c4c(N)c5c(F)cccc5[nH]c4=O)[nH]c3c2)CC1` [Dovitinib (TKI-258, CHIR-258)] and `Cc1cc([C@@H](C)Nc2ccccc2C(=O)O)c2nc(N3CCOCC3)cc(=O)n2c1` are within 0.2 log units of each other in “difference in log2 fold change” value: 0.0764 for the first, 0.0369 for the second.

Going from `CNc1nc(-c2ccc3c(N)n[nH]c3c2)cc(N2C[C@@H](C(=O)NC3CCCCC3)CC[C@H]2C)n1` to `C=CC(=O)Nc1cccc(Nc2nc(Nc3ccc(NC4CN(CCF)C4)cc3OC)ncc2C(F)(F)F)c1`, the “difference in log2 fold change” value falls from 0.221 to -0.839.

Compared with `Cc1ccc(Nc2nccc(N(C)c3ccc4c(C)n(C)nc4c3)n2)cc1S(N)(=O)=O`, `Cc1cn(-c2cc(NC(=O)c3ccc(C)c(Nc4nccc(-c5cccnc5)n4)c3)cc(C(F)(F)F)c2)cn1` [Nilotinib (AMN-107)] is higher in “difference in log2 fold change” value: -0.0987 for the first, 0.157 for the second.

`Cc1c(NC(=O)OC[C@@H]2COCCN2)cn2ncnc(Nc3ccc4c(cnn4Cc4cccc(F)c4)c3)c12` and `C=CC(=O)Nc1cc(Nc2nccc(-c3cn(C)c4ccccc34)n2)c(OC)cc1N(C)CCN(C)C` [Osimertinib (AZD9291)] are within 0.2 log units of each other in “difference in log2 fold change” value: -0.034 for the first, -0.173 for the second.

First: O=S(=O)(c1cccc2cnccc12)N1CCCNCC1 [Fasudil (HA-1077) HCl]
Second: Clc1ccc(C2(c3ccc(-c4cn[nH]c4)cc3)CCNCC2)cc1
The “difference in log2 fold change” value of the first is lower: -0.15 for the first, 0.734 for the second.

First: Cc1[nH]nc2ccc(-c3cncc(OC[C@@H](N)Cc4ccccc4)c3)cc12
Second: N#CC1(c2ccc(NC(=O)c3cccnc3NCc3ccncc3)cc2)CCCC1 [Apatinib]
The “difference in log2 fold change” value of the first is lower: 0.18 for the first, 0.497 for the second.

First: Cn1c(=O)c(F)c(Nc2ccc(I)cc2F)c2c(=O)n(C[C@@H](O)CO)cnc21
Second: CO[C@H]1C[C@@H]2CC[C@@H](C)[C@@](O)(O2)C(=O)C(=O)N2CCCC[C@H]2C(=O)O[C@H]([C@H](C)C[C@@H]2CC[C@@H](OC(=O)C(C)(CO)CO)[C@H](OC)C2)CC(=O)[C@H](C)/C=C(\C)[C@@H](O)[C@@H](OC)C(=O)[C@H](C)C[C@H](C)/C=C/C=C/C=C/1C
The “difference in log2 fold change” value of the first is lower: -1.3 for the first, 0.457 for the second.

With `CO[C@H]1C[C@@H]2CC[C@@H](C)[C@@](O)(O2)C(=O)C(=O)N2CCCC[C@H]2C(=O)O[C@H]([C@H](C)C[C@@H]2CC[C@@H](O)[C@H](OC)C2)CC(=O)[C@H](C)/C=C(\C)[C@@H](O)[C@@H](OC)C(=O)[C@H](C)C[C@H](C)/C=C/C=C/C=C/1C` [Rapamycin (Sirolimus)] the “difference in log2 fold change” value was -0.339.

For `Cc1cnc(-c2cnc(NCCNc3ccc(C#N)cn3)nc2-c2ccc(Cl)cc2Cl)[nH]1`, the “difference in log2 fold change” value was -0.0854 and -0.119.
